# Source: PubChem BioAssay (NCATS)
# Values without a mark were called inactive. Inconclusive results are not listed. A call without a number means that no potency is given here. The source made the active and inactive calls. Unless noted, calls follow the shape of the dose curve; as a rule, active = well fitted curve in the direction sought with a large enough effect; inconclusive = small, poorly fitted or top-dose-only effect, or another doubt; inactive = no such curve, though single readings can be large; an effect the other way counts as inactive or inconclusive.
# Experiments:
# [1] = S16 Schwann cell PMP22 intronic element beta-lactamase assay (AID 624044; calls by dose curve; also: nearly all actives have a fitted effect of over 15% in size)
# How it was run: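 Rat S16 Schwann cells with beta-Lac driven by a PMP22 intronic element, compound-treated 24 h at 37 °C. LiveBLAzer FRET B/G read: 460 nm normalized to potassium clavulanate vs DMSO; 535 nm FRET as viability; concentration-effect curves classified.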
# [2] = target: Glutaminase kidney isoform, mitochondrial (Homo sapiens) (UniProt O94925); assay: qHTS for Inhibitors of Glutaminase (GLS): LOPAC Validation (AID 624146);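 also: glutamate product detected by oxidase and peroxidase coupled Amplex red fluorescence gain; series mostly up to about 46 µM; nearly all actives have a fitted effect of over 60% in size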
# Glutaminase kidney isoform, mitochondrial (Homo sapiens), sequence (O94925 whole entry, looked up, canonical isoform): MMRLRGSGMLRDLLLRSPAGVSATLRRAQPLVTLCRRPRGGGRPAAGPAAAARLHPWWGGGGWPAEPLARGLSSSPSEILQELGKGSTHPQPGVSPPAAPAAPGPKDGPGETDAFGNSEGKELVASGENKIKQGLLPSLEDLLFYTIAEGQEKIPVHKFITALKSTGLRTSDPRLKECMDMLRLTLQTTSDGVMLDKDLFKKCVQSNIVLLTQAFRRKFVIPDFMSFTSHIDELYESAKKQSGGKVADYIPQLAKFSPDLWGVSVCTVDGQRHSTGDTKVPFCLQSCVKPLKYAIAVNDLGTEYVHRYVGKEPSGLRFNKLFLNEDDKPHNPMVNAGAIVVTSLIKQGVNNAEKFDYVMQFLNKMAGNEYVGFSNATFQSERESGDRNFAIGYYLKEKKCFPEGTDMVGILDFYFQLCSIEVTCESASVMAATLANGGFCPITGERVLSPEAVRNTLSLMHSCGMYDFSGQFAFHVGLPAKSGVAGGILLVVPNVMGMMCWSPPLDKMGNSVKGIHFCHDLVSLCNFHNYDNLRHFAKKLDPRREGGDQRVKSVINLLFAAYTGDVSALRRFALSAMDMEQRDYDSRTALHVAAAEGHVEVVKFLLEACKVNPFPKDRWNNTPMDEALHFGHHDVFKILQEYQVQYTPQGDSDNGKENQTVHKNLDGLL
# How it was run: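 Read-out is an Amplex red fluorescence increase coupled through glutamate oxidase and HRP, measured before and after 30 min room-temperature incubation. hKGA is in 45 mM KH2PO4 (pH 8.2) with 0.02% Tween-20; glutamine added as 1mM solution.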
# [3] = qHTS of Trypanosoma Brucei Inhibitors: LOPAC Validation (AID 624147); also: potency is read from the fitted curve at half-maximal effect
# How it was run: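 Luminescent Kinase-Glo Plus end-point after 45 min room-temperature reaction of T. brucei pyruvate kinase started with 130 uM ADP (final). Buffer TEA 50 mM pH 7.2 with KCl, MgCl2, BSA, Tween-20; titration-based qHTS with fitted concentration-effect curves.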
# [4] = target: Glucagon-like peptide 1 receptor (Homo sapiens) (UniProt P43220); assay: qHTS of GLP-1 Receptor Agonists: LOPAC Validation (AID 624148);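 also: luminescence from a luciferase reporter switched on by cAMP; higher luminescence signal means agonism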
# Glucagon-like peptide 1 receptor (Homo sapiens), sequence (P43220 whole entry, looked up): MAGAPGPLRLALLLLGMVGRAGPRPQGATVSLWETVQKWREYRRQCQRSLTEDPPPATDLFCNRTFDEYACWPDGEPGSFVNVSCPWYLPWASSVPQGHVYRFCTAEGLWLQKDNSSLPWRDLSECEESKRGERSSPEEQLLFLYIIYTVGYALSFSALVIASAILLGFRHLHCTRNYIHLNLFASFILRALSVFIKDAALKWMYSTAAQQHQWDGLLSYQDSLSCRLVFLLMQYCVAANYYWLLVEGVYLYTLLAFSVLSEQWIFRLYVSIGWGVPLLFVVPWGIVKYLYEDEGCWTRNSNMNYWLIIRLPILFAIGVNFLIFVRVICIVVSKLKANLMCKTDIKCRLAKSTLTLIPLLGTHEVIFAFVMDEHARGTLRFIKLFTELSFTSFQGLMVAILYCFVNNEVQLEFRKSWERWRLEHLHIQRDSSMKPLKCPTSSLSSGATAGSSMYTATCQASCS
# How it was run: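 Agonism scored as increased luciferase luminescence driven by cAMP in HEK293 clones carrying GLP-1R. Cells settled 12 hours, received compound for 4-6 hr at 37 deg C, 5% CO2, and were read after 12 min detection reagent at RT.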
# [5] = target: Voltage-gated inwardly rectifying potassium channel KCNH2 (Homo sapiens) (UniProt Q12809); assay: qHTS Assay for Small Molecule Inhibitors of the Human hERG Channel Activity (AID 588834);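 also: top concentration of the series differs between compounds; lower thallium flux fluorescence means stronger hERG block; nearly all actives have a fitted effect of over 50% in size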
# Voltage-gated inwardly rectifying potassium channel KCNH2 (Homo sapiens), sequence (Q12809 whole entry, looked up): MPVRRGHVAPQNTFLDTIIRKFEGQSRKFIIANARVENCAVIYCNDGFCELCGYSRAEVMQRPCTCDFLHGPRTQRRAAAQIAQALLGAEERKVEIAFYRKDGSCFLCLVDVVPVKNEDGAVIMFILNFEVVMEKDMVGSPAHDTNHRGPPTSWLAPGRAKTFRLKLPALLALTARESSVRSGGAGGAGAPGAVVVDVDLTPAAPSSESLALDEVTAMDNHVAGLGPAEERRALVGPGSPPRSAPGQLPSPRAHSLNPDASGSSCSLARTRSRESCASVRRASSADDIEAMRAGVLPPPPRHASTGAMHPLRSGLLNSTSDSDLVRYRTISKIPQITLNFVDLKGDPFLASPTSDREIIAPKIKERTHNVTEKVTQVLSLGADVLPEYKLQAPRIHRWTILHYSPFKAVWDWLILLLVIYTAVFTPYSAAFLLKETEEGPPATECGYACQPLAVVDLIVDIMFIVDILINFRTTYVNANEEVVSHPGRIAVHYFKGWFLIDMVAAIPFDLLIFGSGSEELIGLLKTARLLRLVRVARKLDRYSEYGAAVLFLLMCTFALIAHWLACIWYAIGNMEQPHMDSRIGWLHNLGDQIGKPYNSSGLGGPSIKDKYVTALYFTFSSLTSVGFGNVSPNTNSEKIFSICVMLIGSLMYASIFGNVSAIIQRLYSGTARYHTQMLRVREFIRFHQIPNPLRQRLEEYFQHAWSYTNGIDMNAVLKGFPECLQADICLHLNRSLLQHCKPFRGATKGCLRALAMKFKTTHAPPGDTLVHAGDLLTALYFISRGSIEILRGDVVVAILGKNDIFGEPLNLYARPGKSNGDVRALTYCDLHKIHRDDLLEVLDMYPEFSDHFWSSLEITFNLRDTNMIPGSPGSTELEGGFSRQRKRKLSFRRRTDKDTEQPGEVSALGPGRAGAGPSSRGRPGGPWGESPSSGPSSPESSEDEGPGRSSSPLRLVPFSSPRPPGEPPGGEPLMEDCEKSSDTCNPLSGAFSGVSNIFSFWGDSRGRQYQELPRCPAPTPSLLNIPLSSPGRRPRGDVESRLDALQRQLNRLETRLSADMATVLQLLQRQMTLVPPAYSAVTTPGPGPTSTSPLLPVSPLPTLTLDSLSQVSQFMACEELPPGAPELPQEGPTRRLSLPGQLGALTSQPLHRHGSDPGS
# How it was run: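 Kinetic FDSS fluorescence; U2OS + hERG BacMam (~100 virus particles/cell); FluxOR Tl+ flux; ~10 min cpd; AC50 (Hill).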
# [6] = qHTS of Nrf2 Activators: LOPAC Validation (AID 624149)
# How it was run: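 Luminescence read-out of ARE-luciferase activation: AREc32_Fluc cells treated with compounds for 24 hr at 37 deg C, then lysed with Steady-Glo for 30 min at room temperature before reading.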
# [7] = HTS Assay for Allosteric Antagonists of the Human D2 Dopamine Receptor: Hit Validation in HTRF (AID 624455);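 also: stable D1 dopamine receptor cell line scored for blocking the D1 response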
# How it was run: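 First, antagonism was screened by calcium flux in a force-coupled, inducible Hek293 Trex D2 line challenged with EC80 dopamine. Hits then went into an HTRF assay in cells stably expressing D1, testing inhibition of the D1 response.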
# [8] = target: Luciferin 4-monooxygenase (Photinus pyralis) (UniProt P08659); assay: Biochemical firefly luciferase enzyme assay for NPC (AID 624030);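 also: purified P. pyralis luciferase at 10 nM with luciferin and ATP substrate; series mostly up to about 59 µM; nearly all actives have a fitted effect of over 70% in size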
# Luciferin 4-monooxygenase (Photinus pyralis), sequence (P08659 whole entry, looked up): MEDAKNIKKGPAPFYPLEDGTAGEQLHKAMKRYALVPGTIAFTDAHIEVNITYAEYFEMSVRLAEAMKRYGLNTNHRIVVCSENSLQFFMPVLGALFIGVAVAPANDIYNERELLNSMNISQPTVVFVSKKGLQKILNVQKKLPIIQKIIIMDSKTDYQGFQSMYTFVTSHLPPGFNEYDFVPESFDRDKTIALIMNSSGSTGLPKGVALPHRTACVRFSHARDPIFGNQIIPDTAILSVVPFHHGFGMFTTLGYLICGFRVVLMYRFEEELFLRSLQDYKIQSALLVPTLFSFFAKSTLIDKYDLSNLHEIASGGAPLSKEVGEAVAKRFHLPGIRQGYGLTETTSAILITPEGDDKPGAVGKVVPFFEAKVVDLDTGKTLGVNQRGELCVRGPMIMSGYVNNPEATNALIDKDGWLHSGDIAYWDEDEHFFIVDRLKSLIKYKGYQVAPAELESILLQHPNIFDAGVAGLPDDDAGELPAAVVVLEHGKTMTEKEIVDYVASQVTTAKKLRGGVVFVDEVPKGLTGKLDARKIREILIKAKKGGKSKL
# How it was run: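 Direct inhibition of firefly luciferase enzyme (10 nM final, 50 mM Tris Acetate) assessed by luminescence within 5 minutes. Percent activity scaled between DMSO and PTC124 positive control, with concentration-effect curves classified by fit quality and response.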
# [9] = S16 Schwann cell viability assay (CellTiter-Glo assay) (AID 624031); also: nearly all actives have a fitted effect of over 70% in size; also: potency is read from the fitted curve at half-maximal effect
# How it was run: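 Native S16 rat Schwann cells, 500-750 cells/well in DMEM with 10% FBS, dosed with compound after overnight culture and incubated 24h at 37 degree Celsius/5% CO2. Viability by CellTiter-Glo luminescence; % activity normalized to no-cell wells and DMSO-treated cells.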
# [10] = S16 Schwann cell PMP22 intronic element firefly luciferase assay (AID 624032); also: nearly all actives have a fitted effect of over 30% in size; also: potency is read from the fitted curve at half-maximal effect
# How it was run: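 Luciferase reporter of PMP22 intronic-element expression in stably transfected S16 rat Schwann cells, read by ONE-Glo luminescence after 24 h compound exposure at 37 C. Activity scaled between DMSO (0%) and positive-control PTC124; concentration-effect curves quality-classified.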
# [11] = qHTS assay for small molecule agonists of the antioxidant response element (ARE) signaling pathway (AID 651741; active = well fitted activation curve with a large enough effect in the signal ratio; the % refers to the signal ratio; also: potency is read from the fitted curve at half-maximal effect)
# How it was run: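 Quantitative HTS in HepG2 cells stably expressing an ARE-beta-lactamase reporter; 16 h compound exposure at 37 C, followed by 2 h room-temperature incubation with LiveBLAzer B/G FRET substrate and fluorescence measurement.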
# [12] = qHTS assay for small molecule activators of the p53 signaling pathway (AID 651743; active = well fitted activation curve with a large enough effect in the signal ratio, not every such curve was filed as active; the % refers to the signal ratio; also: series mostly up to about 92 µM); conditions: HCT-116 p53RE-bla, beta-lactamase FRET ratio, 16 h; activation: stronger effect = higher value
# How it was run: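 Read-out is fluorescence intensity from the LiveBLAzer B/G FRET substrate, added for 2 hours at room temperature after HCT-116 p53RE-bla cells had been incubated with compounds for 16 hours at 37 C.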
SMILES,Potency [1],Potency [2],Potency [3],Potency [4],Potency [5],outcome [6],Potency [7],Potency [8],Potency [9],Potency [10],Potency [11],activation [12]
CN1CCN(C2=Nc3cc(Cl)ccc3Nc3ccccc32)CC1,inactive,inactive,inactive,inactive,–,–,–,–,–,–,–,–
CCC1(C)CC(=O)NC1=O (configuration not stated),–,–,inactive,inactive,inactive,inactive,inactive,–,–,–,–,–
CCN1CCCC1CNC(=O)c1cc(S(=O)(=O)CC)c(N)cc1OC (configuration not stated),–,inactive,inactive,inactive,–,inactive,inactive,inactive,–,–,–,–
CN1CCC(=C2c3ccccc3C=Cc3ccccc32)CC1,–,inactive,inactive,inactive,–,inactive,inactive,inactive,–,–,–,–
Cn1cnc2c1c(=O)[nH]c(=O)n2C,inactive,inactive,inactive,inactive,–,inactive,inactive,inactive,inactive,inactive,inactive,–
CN1CCN2c3ccccc3Cc3ccccc3C2C1 (configuration not stated),inactive,inactive,–,inactive,–,inactive,inactive,inactive,inactive,inactive,–,–
Cc1ccccc1N1C(=O)c2cc(S(N)(=O)=O)c(Cl)cc2NC1C (configuration not stated),–,inactive,inactive,inactive,–,inactive,inactive,inactive,–,–,–,–
CNCCCC12CCC(c3ccccc31)c1ccccc12,–,inactive,inactive,inactive,–,inactive,inactive,inactive,32.2 µM (active),32.2 µM (active),–,–
Nc1nnc(-c2cccc(Cl)c2Cl)c(N)n1,inactive,inactive,inactive,inactive,–,inactive,inactive,inactive,inactive,inactive,–,–
Cc1cnc(C(=O)NCCc2ccc(S(=O)(=O)NC(=O)NC3CCCCC3)cc2)cn1,–,–,inactive,inactive,–,inactive,inactive,inactive,inactive,inactive,–,–
Nc1c2c(nc3ccccc13)CCCC2,–,inactive,inactive,inactive,–,inactive,inactive,inactive,inactive,–,–,1%
CN1C2CCC1CC(OC(=O)C(CO)c1ccccc1)C2 (configuration not stated),–,inactive,inactive,–,–,inactive,inactive,–,–,–,–,–
CC#C[C@]1(O)CC[C@H]2[C@@H]3CCC4=CC(=O)CCC4=C3[C@@H](c3ccc(N(C)C)cc3)C[C@@]21C,inactive,–,21.3 µM (active),inactive,–,inactive,inactive,inactive,inactive,–,21.7 µM (active),–
Cn1c(=O)c2[nH]cnc2n(C)c1=O,–,–,inactive,inactive,–,inactive,inactive,inactive,inactive,–,inactive,0.514%
